Several values for one entry are separate records, joined by “and”; a condition that tells them apart may be missing. Equal entries are not always repeated. Hit rate of the full screen: of about 5,500 compounds, about 2,000 (36%) were called active. Not shown: some 18% with an inconclusive outcome. Rule as the data show it: active = normalized growth mostly below about 0.91 (no sharp cut-off); inconclusive = no clear call, values can overlap the other calls; inactive = mostly above about 0.92. Some of the results follow.
Assay: chemical genetic growth profiling, strain panel (AID 1159580);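 also: tested at 20 µM; growth read once vehicle control cultures reached saturation at 30 °C; 1 = growth at the plate median or of vehicle wells; lower values mean less growth of the strain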
Settings: S. cerevisiae deletion strains, growth OD

Measured: normalized growth

CC(C)[C@@H]1CC[C@@H](C)C[C@H]1OC(=O)c1ccccc1
inactive: locus YAL013W, strain DEP1, hits give low values 1.01 | locus YAL021C, strain ccr4, hits give low values 1.01 | locus YAL026C, strain drs2, hits give low values 1.01 | locus YAL030W, strain snc1, hits give low values 1.01 | locus YBL061C, strain skt5, hits give low values 1.01 | locus YBR009C, strain hhf1, hits give low values 0.999 | locus YBR021W, strain FUR4, hits give low values 0.997 | locus YBR023C, strain chs3, hits give low values 1.01 | locus YBR171W, strain sec66, hits give low values 1 | locus YBR229C, strain ROT2, hits give low values 1.01 | locus YBR231C, strain swc5, hits give low values 1.02 | locus YBR279W, strain paf1, hits give low values 1.01 | locus YCL011C, strain gbp2, hits give low values 1 | locus YCL016C, strain dcc1, hits give low values 1.01 | locus YCL029C, strain bik1, hits give low values 0.99 | locus YCL061C, strain MRC1, hits give low values 1 | locus YCL069W, strain vba3, hits give low values 1 | locus YCR088W, strain abp1, hits give low values 1 | locus YDL005C, strain med2, hits give low values 0.991 | locus YDL035C, strain GPR1, hits give low values 0.988 | locus YDL040C, strain nat1, hits give low values 0.993 | locus YDL074C, strain BRE1, hits give low values 0.995 | locus YDL101C, strain DUN1, hits give low values 0.999 | locus YDL134C, strain PPH21, hits give low values 0.962 | locus YDL185W, strain tfp1, hits give low values 0.997 | locus YDL192W, strain arf1, hits give low values 0.929 | locus YDR001C, strain nth1, hits give low values 0.994 | locus YDR069C, strain doa4, hits give low values 0.999 | locus YDR101C, strain arx1, hits give low values 0.978 | locus YDR137W, strain rgp1, hits give low values 0.942 | locus YDR150W, strain NUM1, hits give low values 1.04 | locus YDR159W, strain sac3, hits give low values 1.02 | locus YDR162C, strain NBP2, hits give low values 0.91 | locus YDR195W, strain ref2 0.975 | locus YDR297W, strain sur2, hits give low values 1.01 | locus YDR318W, strain mcm21, hits give low values 0.992 | locus YDR334W, strain swr1, hits give low values 1 | locus YDR335W, strain msn5, hits give low values 1.01 | locus YDR388W, hits give low values 0.999 | locus YDR392W, strain spt3, hits give low values 0.997 | locus YDR502C, strain sam2, hits give low values 0.995 | locus YEL003W, strain gim4, hits give low values 1.02 | locus YEL037C, strain rad23, hits give low values 1.01 | locus YEL061C, strain CIN8 (second series), hits give low values 1.01 | locus YEL061C, strain CIN8, hits give low values 1.03 | locus YER015W, strain faa2, hits give low values 1.01 | locus YER016W, strain bim1, hits give low values 0.999 | locus YER110C, hits give low values 1 | locus YER111C, strain swi4, hits give low values 1.01 | locus YER155C, strain BEM2 (second series), hits give low values 1.02 | locus YER155C, strain BEM2, hits give low values 1.01 | locus YER167W, strain BCK2, hits give low values 1.01 | locus YFR010W, strain ubp6, hits give low values 1.01 | locus YGL078C, strain dbp3, hits give low values 0.971 | locus YGL086W, strain mad1, hits give low values 0.999 | locus YGL167C, strain pmr1, hits give low values 1 | locus YGL173C, strain kem1, hits give low values 1.02 | locus YGL227W, strain vid30, hits give low values 1 | locus YGL240W, strain doc1, hits give low values 1.03 | locus YGL248W, strain PDE1, hits give low values 0.94 | locus YGL253W, strain hxk2, hits give low values 1.01 | locus YGR135W, strain pre9, hits give low values 0.974 | locus YGR252W, strain gcn5, hits give low values 0.959 | locus YHR013C, strain ard1, hits give low values 1.06 | locus YHR027C, strain rpn1, hits give low values 1 | locus YHR030C, strain SLT2, hits give low values 1.02 and 1.01 | locus YHR079C, strain IRE1 (second series), hits give low values 0.997 | locus YHR079C, strain IRE1, hits give low values 1.01 | locus YHR094C, strain hxt1, hits give low values 1 | locus YHR129C, strain ARP1, hits give low values 1.01 | locus YHR142W, strain chs7, hits give low values 0.976 | locus YHR200W, strain rpn10, hits give low values 1.02 | locus YIL066C, strain RNR3, hits give low values 1.01 | locus YIL073C, strain SPO22, hits give low values 0.881 | locus YIL125W, strain kgd1, hits give low values 0.99 | locus YIR030C, strain dcg1, hits give low values 0.996 | locus YJL092W, strain hpr5, hits give low values 1 | locus YJL095W, strain BCK1 (second series), hits give low values 1.01 | locus YJL095W, strain BCK1, hits give low values 0.992 and 1.02 | locus YJL115W, strain asf1, hits give low values 1 | locus YJL129C, strain trk1, hits give low values 0.994 | locus YJL134W, strain LCB3, hits give low values 1.02 | locus YJL154C, strain vps35, hits give low values 0.993 | locus YJL164C, strain tpk1, hits give low values 0.997 | locus YJL166W, strain qcr8, hits give low values 0.984 | locus YJL168C, strain set2, hits give low values 0.986 | locus YJL187C, strain SWE1 (second series), hits give low values 1 | locus YJL187C, strain SWE1, hits give low values 1.01 | locus YJR043C, strain POL32, hits give low values 1.03 | locus YJR066W, strain TOR1, hits give low values 0.951 | locus YKL009W, strain mrt4, hits give low values 0.985 | locus YKL068W, hits give low values 1.01 | locus YKL085W, strain MDH1 (second series), hits give low values 1.01 | locus YKL085W, strain MDH1, hits give low values 1.01 | locus YKL160W, strain elf1, hits give low values 0.998 | locus YKR001C, strain vps1, hits give low values 0.91 | locus YKR026C, strain gcn3, hits give low values 0.977 | locus YKR091W, strain srl3, hits give low values 0.995 | locus YLL001W, strain dnm1, hits give low values 0.993 | locus YLL026W, hits give low values 1 | locus YLL041C, strain sdh2, hits give low values 0.996 | locus YLR027C, strain aat2, hits give low values 1 | locus YLR039C, strain RIC1, hits give low values 0.922 | locus YLR058C, strain SHM2, hits give low values 1.01 | locus YLR102C, strain apc9, hits give low values 1 | locus YLR113W, strain HOG1, hits give low values 1.02 | locus YLR221C, strain rsa3, hits give low values 0.997 | locus YLR258W, strain gsy2, hits give low values 1 | locus YLR262C, strain YPT6 (second series), hits give low values 0.973 | locus YLR262C, strain YPT6, hits give low values 0.981 | locus YLR268W, strain sec22, hits give low values 0.997 | locus YLR320W, strain mms22, hits give low values 1.01 | locus YLR330W, strain CHS5, hits give low values 1.02 | locus YLR342W, strain FKS1 (second series), hits give low values 1.06 | locus YLR342W, strain FKS1, hits give low values 1.01 | locus YLR357W, strain rsc2, hits give low values 1.01 | locus YLR370C, strain arc18, hits give low values 1.01 | locus YLR371W, strain rom2, hits give low values 1 | locus YLR384C, strain iki3, hits give low values 1.03 | locus YLR418C, strain cdc73, hits give low values 1 | locus YML016C, strain PPZ1, hits give low values 1.01 | locus YML032C, strain rad52, hits give low values 1.01 | locus YML120C, strain ndi1, hits give low values 1.02 | locus YML124C, strain tub3, hits give low values 0.999 | locus YMR058W, strain fet3, hits give low values 1.02 | locus YMR078C, strain ctf18, hits give low values 1 | locus YMR125W, strain sto1, hits give low values 0.992 | locus YMR129W, hits give low values 0.999 | locus YMR205C, strain PFK2, hits give low values 1.04 | locus YMR223W, strain ubp8, hits give low values 0.995 | locus YMR231W, strain pep5, hits give low values 1 | locus YMR307W, strain GAS1, hits give low values 0.948 | locus YNL067W, strain RPL9B, hits give low values 1 | locus YNL071W, strain lat1, hits give low values 1 | locus YNL153C, strain GIM3, hits give low values 1.02 | locus YNL183C, strain NPR1, hits give low values 0.946 | locus YNL209W, strain ssb2, hits give low values 1 | locus YNL233W, strain BNI4, hits give low values 1 | locus YNL248C, strain rpa49, hits give low values 0.986 | locus YNL250W, strain rad50, hits give low values 1.02 | locus YNL271C, strain bni1, hits give low values 0.993 | locus YNL298W, strain CLA4, hits give low values 0.992 | locus YNL307C, strain MCK1, hits give low values 1.01 | locus YNL322C, strain KRE1 (second series), hits give low values 1.01 | locus YNL322C, strain KRE1, hits give low values 1.01 | locus YNR049C, strain mso1, hits give low values 1 | locus YNR052C, strain pop2, hits give low values 0.989 | locus YOL012C, strain htz1 1.15 | locus YOL147C, strain pex11, hits give low values 1 | locus YOR001W, strain rrp6, hits give low values 0.999 | locus YOR061W, strain CKA2, hits give low values 1.01 | locus YOR069W, strain VPS5, hits give low values 1.01 | locus YOR070C, strain gyp1, hits give low values 1.01 | locus YOR080W, strain dia2, hits give low values 1.01 | locus YOR083W, strain WHI5, hits give low values 1 | locus YOR106W, strain vam3, hits give low values 0.949 | locus YOR136W, strain idh2, hits give low values 0.996 | locus YOR144C, strain elg1, hits give low values 1 | locus YOR184W, strain ser1, hits give low values 0.921 | locus YOR231W, strain MKK1, hits give low values 1.02 | locus YOR265W, strain rbl2, hits give low values 0.997 | locus YOR270C, strain vph1, hits give low values 1.01 | locus YOR290C, strain snf2, hits give low values 0.979 | locus YOR316C, strain cot1, hits give low values 1 | locus YPL051W, strain arl3, hits give low values 1 | locus YPL078C, strain atp4, hits give low values 0.999 | locus YPL106C, strain sse1, hits give low values 1.02 | locus YPL240C, strain hsp82, hits give low values 1 | locus YPL241C, strain CIN2, hits give low values 1.02 | locus YPL256C, strain CLN2, hits give low values 1.02 | locus YPR119W, strain clb2, hits give low values 0.993 | locus YPR141C, strain kar3, hits give low values 1.01 | locus YPR163C, strain tif3, hits give low values 1 | locus YPR167C, strain met16, hits give low values 0.993 | strain wtn01, hits give low values 1
